In PubChem BioAssay:
A number with no mark means an inactive call. Entries that show only a call come without a potency. For some assays here: Potency and affinity values are given separately. The source made the active and inactive calls. Unless noted, how the calls were made is not given here.

Key:
[1] = antimalarial activity against Dd2 strain (AID 2302;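 active means growth inhibition above 50% at the single 2 µM test dose, taken to imply half-maximal potency below 2 µM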); settings: P. falciparum Dd2 in RBCs, LDH growth readout, 72 h; at 2 µM; hits give high values
[2] = human hepatoma cell viability loss – ATP luminescence, cytotoxicity control for P. falciparum antimalarial project, primary screen (AID 2303;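 active means inhibition above 50%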); settings: HepG2 viability, 24-48 h, at 10 µM, hits give high values
[3] = target: L-lactate dehydrogenase (Plasmodium falciparum (isolate CDC / Honduras)) (UniProt Q27743); assay: PfLDH activity inhibition – cell lysate, 3D7 strain, counter-screen for P. falciparum growth inhibition project (AID 2304); settings: P. falciparum 3D7 crude extract, LDH APAD/NBT absorbance; at 2 µM; hits give high values
[4] = inhibition of 3D7 malaria parasite growth – strain 3D7 (AID 2306); settings: P. falciparum 3D7 erythrocytic growth, LDH absorbance, 72 h; at 2 µM; hits give high values
[5] = target: Calcium-dependent protein kinase 1 (Plasmodium falciparum (isolate 3D7)) (UniProt P62344); assay: PfCDPK1 kinase inhibitors, biochemical, TCAMS library (AID 1159585; cut-off not given, nearly all actives have IC50 up to about 0.98 µM;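 further: inhibitors leave more ATP so luminescence rises with inhibition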); settings: recombinant PfCDPK1, Kinase-Glo ATP depletion luminescence
[6] = target: Plasmodium falciparum protein kinase 6 (PK6, PF3D7_1337100) (UniProt Q8IDW1); assay: PfPK6 kinase inhibitors, biochemical, TCAMS library (AID 1159586); settings: recombinant PfPK6, Kinase-Glo ATP depletion luminescence
[7] = target: Protein kinase 7 (PK7), Plasmodium falciparum 3D7 (PF3D7_0213400) (UniProt Q7YTF7); assay: inhibition of Plasmodium PK7 catalytic activity – biochemical, TCAMS antimalarial set, Kinase-Glo luminescence (AID 1159587); settings: recombinant PfPK7, Kinase-Glo ATP depletion luminescence
[8] = target: Calcium-dependent protein kinase 4 (Plasmodium falciparum (isolate 3D7)) (UniProt Q8IBS5); assay: PfCDPK4 kinase inhibitors, biochemical, TCAMS library (AID 1159588; cut-off not given, nearly all actives have IC50 up to about 0.91 µM); settings: recombinant PfCDPK4, Kinase-Glo ATP depletion luminescence
Chain of Calcium-dependent protein kinase 4 (Plasmodium falciparum (isolate 3D7)) (Q8IBS5 whole entry, looked up): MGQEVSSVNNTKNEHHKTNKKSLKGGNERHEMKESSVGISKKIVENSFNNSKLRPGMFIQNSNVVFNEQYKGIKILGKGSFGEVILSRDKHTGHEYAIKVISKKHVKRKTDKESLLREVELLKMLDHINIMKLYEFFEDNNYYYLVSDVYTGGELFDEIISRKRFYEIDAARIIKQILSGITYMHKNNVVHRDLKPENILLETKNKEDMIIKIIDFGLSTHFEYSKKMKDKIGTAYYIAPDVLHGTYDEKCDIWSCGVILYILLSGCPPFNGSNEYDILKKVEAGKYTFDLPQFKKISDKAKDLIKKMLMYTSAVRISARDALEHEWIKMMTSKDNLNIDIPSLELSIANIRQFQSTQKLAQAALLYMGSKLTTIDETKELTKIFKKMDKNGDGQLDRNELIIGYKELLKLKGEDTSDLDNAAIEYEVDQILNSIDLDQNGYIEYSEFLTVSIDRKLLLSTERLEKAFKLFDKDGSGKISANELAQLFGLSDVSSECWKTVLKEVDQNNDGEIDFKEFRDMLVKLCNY

Chain of Plasmodium falciparum protein kinase 6 (PK6, PF3D7_1337100) (Q8IDW1 1-305): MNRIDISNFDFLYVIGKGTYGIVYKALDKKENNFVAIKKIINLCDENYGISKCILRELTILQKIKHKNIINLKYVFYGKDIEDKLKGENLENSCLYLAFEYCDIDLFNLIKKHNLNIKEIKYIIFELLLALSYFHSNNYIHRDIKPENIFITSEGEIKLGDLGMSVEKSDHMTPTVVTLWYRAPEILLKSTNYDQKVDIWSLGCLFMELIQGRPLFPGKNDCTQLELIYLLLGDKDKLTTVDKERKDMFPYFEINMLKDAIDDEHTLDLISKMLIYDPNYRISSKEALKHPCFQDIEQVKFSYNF
Chain of Calcium-dependent protein kinase 1 (Plasmodium falciparum (isolate 3D7)) (P62344 whole entry, looked up): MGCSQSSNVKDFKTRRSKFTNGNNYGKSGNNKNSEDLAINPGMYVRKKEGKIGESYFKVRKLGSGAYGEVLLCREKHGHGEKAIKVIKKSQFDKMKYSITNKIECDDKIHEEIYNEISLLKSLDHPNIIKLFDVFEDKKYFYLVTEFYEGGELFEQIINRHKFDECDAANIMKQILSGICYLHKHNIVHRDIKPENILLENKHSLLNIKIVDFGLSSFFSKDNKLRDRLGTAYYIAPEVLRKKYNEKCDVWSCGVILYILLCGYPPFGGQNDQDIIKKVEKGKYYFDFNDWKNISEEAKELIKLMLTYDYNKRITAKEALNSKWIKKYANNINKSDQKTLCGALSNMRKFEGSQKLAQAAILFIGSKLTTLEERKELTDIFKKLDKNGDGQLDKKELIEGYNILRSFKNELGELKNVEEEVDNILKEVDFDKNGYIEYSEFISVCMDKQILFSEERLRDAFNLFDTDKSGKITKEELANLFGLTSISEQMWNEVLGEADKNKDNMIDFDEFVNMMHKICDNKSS
Chain of Protein kinase 7 (PK7), Plasmodium falciparum 3D7 (PF3D7_0213400) (Q7YTF7 1-343): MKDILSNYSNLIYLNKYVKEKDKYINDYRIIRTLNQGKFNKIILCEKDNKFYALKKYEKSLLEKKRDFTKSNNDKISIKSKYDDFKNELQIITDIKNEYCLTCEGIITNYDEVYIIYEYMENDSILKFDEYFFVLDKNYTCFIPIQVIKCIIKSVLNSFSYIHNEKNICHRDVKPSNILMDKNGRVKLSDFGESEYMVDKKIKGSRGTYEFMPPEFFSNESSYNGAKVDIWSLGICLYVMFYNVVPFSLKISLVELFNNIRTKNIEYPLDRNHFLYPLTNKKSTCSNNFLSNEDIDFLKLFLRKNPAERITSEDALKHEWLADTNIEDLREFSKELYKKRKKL
Chain of L-lactate dehydrogenase (Plasmodium falciparum (isolate CDC / Honduras)) (Q27743 whole entry, looked up): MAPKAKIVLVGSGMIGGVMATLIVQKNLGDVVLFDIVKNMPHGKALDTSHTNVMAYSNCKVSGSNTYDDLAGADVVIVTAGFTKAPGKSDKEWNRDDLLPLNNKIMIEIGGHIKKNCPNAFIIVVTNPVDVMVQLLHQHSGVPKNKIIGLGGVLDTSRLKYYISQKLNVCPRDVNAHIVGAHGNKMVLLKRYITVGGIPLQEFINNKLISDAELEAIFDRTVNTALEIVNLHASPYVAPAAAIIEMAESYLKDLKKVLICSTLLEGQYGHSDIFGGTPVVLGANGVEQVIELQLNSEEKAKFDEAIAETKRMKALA

SMILES	growth inhibition [1]	inhibition [2]	inhibition [3] [%]	growth inhibition [4]	outcome [5]	outcome [6]	outcome [7]	outcome [8]
COc1ccccc1C1CCN(C2CCC(NC(=O)/C=C/c3cccc(C(F)(F)F)c3)CC2)CC1 (stereo not given)	34%	38%	-3	99% (active)	inactive	inactive	inactive	inactive
O=C(NCC1CCC(C(=O)NCc2cccc3ccccc23)CC1)c1ccc(O)c(-c2ccc(Cl)c(Cl)c2)c1 (stereo not given)	92% (active)	0%	-6	100% (active)	inactive	inactive	inactive	inactive
CCN=C1NC2=C(CC(C(C)(C)C)CC2)C2(CCC(C(C)(C)C)CC2)S1 (stereo not given)	99% (active)	40%	4	99% (active)	inactive	inactive	inactive	inactive
CC(C)NC[C@@H](O)[C@H](Cc1ccccc1)NC(=O)c1cc2c3c(c1)c(C(C)C)cn3CCS(=O)(=O)N2C	99% (active)	5%	-3	98% (active)	inactive	inactive	inactive	inactive
COc1cccc(C(=O)Nc2ccc(-c3nc4ccccc4[nH]3)cc2)c1	19%	28%	-3	95% (active)	inactive	inactive	inactive	inactive
C=C(NC(=O)C1CCCCC1)C(=O)OC	3%	15%	-4	93% (active)	inactive	inactive	inactive	inactive
COCCn1c(SC(C)C(=O)Nc2cc(C(F)(F)F)ccc2Cl)nc2ccccc2c1=O (stereo not given)	95% (active)	8%	4	97% (active)	inactive	inactive	inactive	inactive
CCc1c(CCNCCCCCCNCCc2ccc3c(c2C)OCO3)ccc2c1OCO2	7%	59% (active)	7	101% (active)	inactive	inactive	inactive	inactive
COc1ccccc1C1CCN(C2CCC(NC(=O)/C=C/c3ccc(OC(F)(F)F)cc3)CC2)CC1 (stereo not given)	11%	65% (active)	-3	82% (active)	inactive	inactive	inactive	inactive
O=C(NC1CCN(Cc2ccccc2)CC1)c1ccc(-c2nc3cc(Cl)c(F)cc3[nH]2)s1	99% (active)	28%	3	101% (active)	inactive	inactive	inactive	inactive
COc1ccc2nc(-c3ccc(C(=O)NCCCN4CCN(c5cc(Cl)ccc5OC)CC4)cc3)[nH]c2c1	53% (active)	-2%	1	97% (active)	inactive	inactive	inactive	inactive
Cc1cccc(NC(=O)N(Cc2cc3cc(C)cc(C)c3[nH]c2=O)C2CC2)c1	94% (active)	3%	2	97% (active)	inactive	inactive	inactive	inactive
COc1cc(F)c2ncc(Cl)c(CCN3CCC(NCc4ccc5c(c4)NC(=O)CO5)CC3)c2c1	79% (active)	32%	-2	95% (active)	inactive	inactive	inactive	inactive
COc1cc(OC)cc(-c2nn(-c3ccc([N+](=O)[O-])cc3Cl)c(=S)n2Cc2ccco2)c1	100% (active)	15%	2	101% (active)	inactive	inactive	inactive	inactive
Cc1ccccc1OCC(O)CNC1CCC(NCC(O)COc2ccccc2C)CC1 (stereo not given)	24%	96% (active)	0	98% (active)	inactive	inactive	inactive	inactive
COc1ccc(NC(=O)/C=C/c2ccccc2Cl)cc1OCCN1CCC(N2CCCCC2)CC1	49%	3%	1	101% (active)	inactive	inactive	inactive	inactive
CCCCCCN1CCC(NCc2ccc(C)cc2)CC1	4%	16%	-1	93% (active)	inactive	inactive	inactive	inactive
CCc1cn2c3c(cc(C(=O)N[C@@H](Cc4ccccc4)[C@H](O)CNC4CCOCC4)cc13)N(CC(F)(F)F)S(=O)(=O)CC2	98% (active)	4%	-2	98% (active)	inactive	inactive	inactive	inactive
CN1CCN(c2cc(NC(=O)c3ccc(-c4ccc(Cl)cc4)cc3)ccc2Cl)CC1	33%	30%	-2	99% (active)	inactive	inactive	inactive	inactive
Cc1cc(OCC2CCN(c3ncc(C(=O)Nc4ccccc4)cc3Cl)CC2)ccc1F	87% (active)	27%	-2	91% (active)	inactive	inactive	inactive	inactive

SMILES	growth inhibition [1]	inhibition [2]	inhibition [3] [%]	growth inhibition [4]	outcome [5]	outcome [6]	outcome [7]	outcome [8]
COc1ccc(-c2cc3ncnc(N4CCN(CCN5CCCC5)CC4)c3s2)cc1	90% (active)	22%	-2	98% (active)	inactive	inactive	inactive	inactive
CS(=O)(=O)c1ccc2c(c1)CCN(CCC1CCC(NC(=O)c3cc4cccc(Br)c4[nH]3)CC1)CC2 (stereo not given)	7%	27%	-8	92% (active)	inactive	inactive	inactive	inactive
Cc1ccc2[nH]c3c(NCCCN(C)C)ncnc3c2c1	-2%	1%	-4	99% (active)	inactive	inactive	inactive	inactive
COC(=O)c1ccc(C2OC3(C(=O)c4ccccc4C3=O)C(OC)=C2Cl)cc1C(C)=O (stereo not given)	85% (active)	-3%	-2	99% (active)	inactive	inactive	inactive	inactive
Cc1ccc(NC(=O)N2CCCN(CCCCCNC(=O)/C=C/c3ccc(Cl)c(Cl)c3)CC2)cc1	2%	12%	-6	99% (active)	inactive	inactive	inactive	inactive
c1ccc(Oc2ccc(Nc3ccnc4cc(-c5cccc(CN6CCOCC6)c5)ccc34)cc2)cc1	100% (active)	14%	-1	101% (active)	inactive	inactive	inactive	inactive
CN(C)c1ccc(-c2ccc(C(=O)NC3CCN(Cc4ccc(F)cc4)CC3)s2)cc1	19%	34%	-1	87% (active)	inactive	inactive	inactive	inactive
O=C(N[C@H]1CCN(Cc2ccc(OCCN3CCCC3)c(Cl)c2)C1)c1ccc(Cl)c(Cl)c1	46%	68% (active)	-1	101% (active)	inactive	inactive	inactive	inactive
COc1cccc(-c2ccc(NC(=O)C3CCCN(Cc4cccc(OC)c4O)C3)cc2)c1 (stereo not given)	78% (active)	13%	1	98% (active)	inactive	inactive	inactive	inactive
N#Cc1ccc2c(c1)CCN(CCC1CCC(NC(=O)c3cc4ccc(Br)cc4[nH]3)CC1)C2 (stereo not given)	17%	12%	-13	103% (active)	inactive	inactive	inactive	inactive
Nc1nc(N)c2c(ccc3nccc32)[nH]1	-1%	58% (active)	8	88% (active)	inactive	inactive	inactive	inactive
Cc1ccc([N+](=O)[O-])cc1NC(=O)N(CC(O)c1ccccc1)C1CCCCC1 (stereo not given)	98% (active)	11%	6	100% (active)	inactive	inactive	inactive	inactive
CC(=NN=C(N)N)C(=O)Nc1ccc(Cl)c(Cl)c1	97% (active)	-3%	0	101% (active)	inactive	inactive	inactive	inactive
COc1ccc(Cn2ncc3c4c(N)nc(N)nc4ccc32)cc1OC	95% (active)	68% (active)	3	94% (active)	inactive	inactive	inactive	inactive
O=C(NOCc1ccccc1)c1cc(Cl)ccc1O	-1%	2%	5	83% (active)	inactive	inactive	inactive	inactive
COc1ccc(CCNCCCCNCCc2ccc(OC)c3ccccc23)c2ccccc12	33%	100% (active)	-1	100% (active)	inactive	inactive	inactive	inactive
CC(CN1CCN(C)CC1)C(=O)Nc1ccc(-c2ccc(-c3nc4ccc(F)cc4[nH]3)cc2)cc1 (stereo not given)	87% (active)	19%	-5	101% (active)	inactive	inactive	inactive	inactive
O=C(Cc1cccc2ccccc12)N1CCc2cc3nccc(N4CCN5CCC[C@H]5C4)c3cc21	99% (active)	3%	2	101% (active)	inactive	inactive	inactive	inactive
CC(C)CCN(Cc1cncn1Cc1cccc(Cl)c1)C(=O)c1cncc(-c2ccccc2)c1	-1%	9%	-2	99% (active)	inactive	inactive	inactive	inactive
c1ccc(-n2ncc(CNCc3ccc(-c4cccc(-c5nc6ccccc6[nH]5)c4)cc3)n2)cc1	9%	21%	3	94% (active)	inactive	inactive	inactive	inactive
